CHRM4 antagonist: CHRM4 antagonism in calcium assay; P08173; CHO-hM4 cells, ACh EC80, Fluo-8 calcium fluorescence; inhibition, % at 3 µM; 360,000 tested, 0.73% active; AID 624125;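 active = inhibition above its plate's cutoff, the mean inhibition of sample wells plus 3 SD, cut at about 27% in these data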;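 note: 0% = acetylcholine EC80 with DMSO and 100% = DMSO without agonist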
Target sequence (P08173 whole entry, looked up): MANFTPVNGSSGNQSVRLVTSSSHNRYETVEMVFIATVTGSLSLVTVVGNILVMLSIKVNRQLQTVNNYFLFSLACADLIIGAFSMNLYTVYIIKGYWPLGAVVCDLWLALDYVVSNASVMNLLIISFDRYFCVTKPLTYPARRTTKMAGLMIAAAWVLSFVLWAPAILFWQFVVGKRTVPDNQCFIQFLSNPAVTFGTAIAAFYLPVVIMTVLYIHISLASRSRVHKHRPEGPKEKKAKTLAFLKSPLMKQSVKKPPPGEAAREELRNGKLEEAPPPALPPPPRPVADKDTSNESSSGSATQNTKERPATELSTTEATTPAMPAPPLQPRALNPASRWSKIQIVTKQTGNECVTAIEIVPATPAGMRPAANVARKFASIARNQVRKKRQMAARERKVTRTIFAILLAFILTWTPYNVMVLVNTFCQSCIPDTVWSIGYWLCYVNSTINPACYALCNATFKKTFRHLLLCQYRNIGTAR
CHRM4 PAM: positive allosteric modulators of human muscarinic M4 receptor; P08173; CHO-K1 hM4/Gqi5, Fluo-8 calcium fluorescence, ACh EC20; 0% = ACh EC20, 100% = maximal ACh; AID 624126; activation, % at 3 µM; 360,000 tested, 0.4% active;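 active = activation above its plate's cutoff, the mean activation of sample wells plus 3 SD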
CHO-K1 Ca ag: counter-screen for M1 agonists: effect in parental CHO-K1 cells. Fluo-8 calcium fluorescence; scaled to maximal ATP response, vehicle zero. activation, % at 3 µM. 360,000 tested, 0.48% active. AID 602248; in the data active = activation above about 15%;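 note: untransfected CHO-K1 host cells lacking M1 receptor as counterscreen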
CHO-K1 Ca antag: counter-screen for M1 antagonists: effect in parental CHO-K1 cells; ATP-induced calcium, Fluo-8 fluorescence; inhibition, % at 3 µM; 360,000 tested, 0.6% active;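 active = inhibition above a per-plate cutoff, the plate's mean sample inhibition plus 3 SD, cut at about 24% in these data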;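 note: 0% = DMSO plus EC80 ATP and 100% = DMSO alone without ATP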
M4 ag: CHRM4 agonism in calcium assay | P08173 | CHO-K1 hM4/Gqi5, Fluo-8 calcium fluorescence; vehicle 0%, full acetylcholine response 100% | activation, % at 3 µM | 360,000 tested, 0.14% active | AID 624127;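 active = activation above the run mean over all test wells plus 3 SD, cut at about 32% in these data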;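 note: peak over basal fluorescence ratio per well then scaled between controls; 0% = DMSO wells and 100% = acetylcholine at EC100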
CHO-K1 Ca PAM: M1 PAM counterscreen hit in parental CHO-K1 cells; ATP EC20, Fluo-8 calcium fluorescence; 0% at ATP EC20, 100% at ATP max; activation, % at 3 µM; 360,000 tested, 0.02% active; AID 602247;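 active = activation above the run cutoff, the mean activation of all test compounds plus 3 SD, cut at about 40% in these data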;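 note: peak over basal fluorescence ratio in a 140 s read after ATP addition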
* hit, by the source's call; ! = a repeat was not active. Sampled rows, rich in hits. Any-hit rate of the full collection: about 2%.

SMILES	CHRM4 antagonist	CHRM4 PAM	CHO-K1 Ca ag	CHO-K1 Ca antag	M4 ag	CHO-K1 Ca PAM
CC(C)(O)C1C2OC(=O)C1C1(O)CC3OC34C(=O)OC2C14C (stereo unspecified)	-10.2	-1.1	-0.1	-5.3	1.0	-1.0
O=c1cc(C(F)(F)F)c2cc3c4c(c2o1)CCCN4CCC3	44.8*	-15.8	88.8*	59.2*	85.6*	-9.3
S=C(NCCc1ccccc1)N1Cc2ccccc2-n2nncc2C1	-1.4	1.1	2.2	12.6	8.6	-6.3
O=[N+]([O-])c1ccc(N2CCCNCC2)c2ncccc12	26.5*	-48.4	0.6	-7.0	1.4	13.2
COc1cc(CNCCc2c[nH]c3ccccc23)cc(OC)c1	7.6	-4.4	2.0	25.4*	7.3	-1.0
COP(=O)(OC)C1(O)C(=O)Nc2ccc(Br)cc21 (stereo unspecified)	-7.5	23.5*	0.5	-5.9	3.8	7.5
O=C(c1ccc(Cl)cc1)C1CCCN(Cc2ccc3c(c2)OCCO3)C1 (stereo unspecified)	4.4	-14.8	1.3	-5.1	1.8	13.5
CN1CCc2nc(N)c(C#N)c(-c3ccccc3)c2C1	15.4	-8.3	0.1	-13.9	0.1	0.8
C[N+]1(C)C2CCC1CC(OC(=O)c1ccccc1)C2 (stereo unspecified)	-3.1	-23.2	0.0	7.7	0.2	-15.3
CC1(C)CN=C(Nc2ccc(F)c(Cl)c2)S1	4.4	8.6	29.8*	-14.5	35.1*	11.4
CCN(CC)C(=O)c1ccc(NC(=O)c2cccc(S(=O)(=O)N3CCN(Cc4ccccc4)CC3)c2)cc1	1.8	-8.9	9.0	29.3*	15.3	-18.8
CC(C)Oc1cccc(C(=O)C2CCCN(Cc3ccon3)C2)c1 (stereo unspecified)	0.9	-0.7	19.4*	-3.8	2.2	-4.3
COC(=O)C1=C(c2ccc(F)cc2OCc2ccccc2)C[C@@H]2CC[C@H]1N2C(=O)NCc1ccccc1OC	32.8*	-15.7	-0.2	-17.5	0.8	14.9
C[N+]1(C)C2CCC1CC(OC(=O)C(CO)c1ccccc1)C2 (stereo unspecified)	98.4*	-26.4	0.2	-7.3	1.6	-6.0
COc1cccc(C(c2nnnn2-c2ccc3c(c2)OCCO3)N2CCC(n3c(=O)[nH]c4ccccc43)CC2)c1OC (stereo unspecified)	13.2	-9.9	6.1	-6.1	23.2	31.3
CCN(CC)P(=O)(NC(=O)C(Cl)(Cl)Cl)N(CC)CC.[Cl-].[Cl-].[Cl-].[Nd+3]	-3.9	-3.2	0.9	1.9	12.8	-20.8
C[N+]1([O-])[C@@H]2CC(OC(=O)[C@H](CO)c3ccccc3)C[C@H]1[C@@H]1O[C@@H]12 (stereo partly specified)	99.2*	-16.7	-0.5	9.0	2.3	-5.7
C[N+](C)(C)CC#CCN1CCCC1=O	95.4*	-19.6	1.7	16.2	107.4*	7.2
O=c1[nH]c(=O)n(Cc2ccccc2)c(O)c1C=NCCCn1ccnc1	-4.8	12.8	1.3	-8.0	1.6	13.5
CSc1nc(N)c(N=Nc2ccc([As](=O)(O)O)cc2)c(=O)[nH]1	-2.2	5.5	0.1	-13.2	0.9	19.7
O=C1NCN(c2ccccc2)C12CCN(C(c1cc3ccccc3o1)c1nnnn1-c1ccc3c(c1)OCCO3)CC2 (stereo unspecified)	-11.9	2.0	0.4	-19.6	2.6	12.3
O=c1[nH]c(=O)n(CCc2ccccc2)c(O)c1C=NCCCn1ccnc1	4.5	10.6	0.5	61.9*	0.4	-5.7
Fc1ccc(C(OCCN2CCCC2)c2ccc(F)cc2)cc1	30.1*	-34.7	0.9	-1.3	7.0	6.3
COc1ccc(-n2nnnc2C(c2cccs2)N2CCC(n3c(=O)[nH]c4ccccc43)CC2)cc1 (stereo unspecified)	36.4*	-9.1	6.4	-15.9	17.5	31.4
COc1ccc(-c2nn(CCC#N)cc2C(=O)NCc2ccccc2)cc1[N+](=O)[O-]	0.8	-1.5	1.1	-7.4	1.2	16.3
SMILES	CHRM4 antagonist	CHRM4 PAM	CHO-K1 Ca ag	CHO-K1 Ca antag	M4 ag	CHO-K1 Ca PAM
CCOc1ccc(-c2c(C)n(-c3ccc(OCC)cc3)c3[n+]2CCCCC3)cc1	21.3	-37.0	12.1	39.5*	12.2	-15.1
CCOC(=O)[C@]12Cc3ccc4ccccc4c3[C@H]1N(Cc1ccccc1)C(=O)c1ccccc12	-6.4	-1.1	0.5	-18.1	-1.1	5.2
Nc1ccc2ccc3cccc[n+]3c2c1	19.4	-9.5	32.3*	-8.8	22.2	19.9
CCN(CC)C(=O)c1ccc(NC(=O)c2cc(S(=O)(=O)N3CCCCCC3)ccc2OC)cc1	-4.0	-6.5	3.8	-3.3	8.2	1.6
Cc1cc(N(CCCl)CCCl)ccc1C=Cc1ccncn1	1.3	-8.2	5.2	6.1	35.5*	-11.4
COC1=CC(=O)OC(/C=C/c2ccccc2)C1 (stereo unspecified)	-8.6	-1.9	0.4	45.6*	0.2	-8.9
NS(=O)(=O)c1cccc(N2CCNCC2)c1	2.0	2.6	-0.4	6.8	0.1	-4.7
C=CCC1(Nc2ccccc2)CC(C)N(C)CC1C (stereo unspecified)	49.2*	-51.0	0.2	20.3	0.6	-29.0
CCCCCc1nc2c(c(=O)c3ccccc3n2C)c(=O)n1C1CCCCCC1	2.2	-1.8	20.9*	-10.5	0.8	24.0
CCOP(=O)(OCC)C1(O)C(=O)Nc2ccccc21 (stereo unspecified)	-4.1	4.3	-0.1	14.0	0.5	-10.4
O=C(O)c1nn(Cc2ccc(Cl)cc2)c2ccccc12	-3.0	0.2	0.6	-5.8	-0.7	6.2
CNCC(=O)c1ccccc1	-15.1	7.3	-0.2	-1.2	0.0	-5.1
CCOC(=O)[C@]12Cc3ccccc3[C@H]1N(CCC(=O)OC)C(=O)c1cc(OC)ccc12	4.6	14.6	0.1	-0.7	-0.1	-4.9
N#Cc1ccccc1OCC(=O)N1CCN(CC(=O)Nc2ccc(F)cc2)CC1	-4.4	8.2	0.2	-1.1	2.8	1.5
CO[C@@H]1C=CC23c4cc5c(cc4CO[C@]2(O)CN(C)[C@H]3C1)OCO5 (stereo partly specified)	-12.4	12.4	0.4	1.7	1.5	3.9
O=C(O)C(O)(c1ccccc1)C1CCCC1 (stereo unspecified)	-4.8	2.6	0.2	-1.1	0.6	9.1
CN(C)[C@@H]1C(=O)C(C(N)=O)=C(O)[C@@]2(O)C(=O)C3=C(O)c4c(O)cccc4[C@@](C)(O)C3[C@H](O)C12 (stereo partly specified)	48.7*!	-17.9	4.1	27.5*!	5.0	-6.7
O=C(c1ccc(C(F)(F)F)cc1)C1CCCN(C2CCSCC2)C1 (stereo unspecified)	24.4	-21.1	0.5	-12.1	1.7	14.6

High-throughput results from PubChem.
